Assay results published in PubChem BioAssay (NCI).
Values joined by “and” are separate entries in the source; they are usually repeats but may differ in a detail not shown here. Equal values may be shown once. This is part of a sample that, as a whole, favours compounds with a hit. Of some 83,000 tested, about 20% had one in any assay.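 In brief: 96-well plates, 48 h treatment, single concentration, percent growth endpoint.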 Active and inactive are the calls of the source. How the source made its calls: active means growth percent below 10; inactive means the rest.

Legend:
Assay in all cases: NCI-60 one-dose screen, 48 h (100 = growth as untreated, 0 = no growth, -100 = all killed)
SK-MEL-2 melanoma = system: SK-MEL-2 melanoma
EKVX NSCLC = system: EKVX NSCLC
SN12C renal = system: SN12C renal
UO-31 renal = system: UO-31 renal
TK-10 renal = system: TK-10 renal
ACHN renal = conditions: 10 µM unless noted
CAKI-1 renal = conditions: 10 µM unless noted
A498 renal = system: A498 renal
CCRF-CEM leukemia = system: CCRF-CEM leukemia
MOLT-4 leukemia = conditions: 10 µM unless noted
SR leukemia = system: SR leukemia
RPMI-8226 leukemia = system: RPMI-8226 leukemia
OVCAR-8 ovarian = conditions: 10 µM unless noted
OVCAR-5 ovarian = system: OVCAR-5 ovarian
OVCAR-4 ovarian = system: OVCAR-4 ovarian
SK-OV-3 ovarian = system: SK-OV-3 ovarian
IGROV1 ovarian = system: IGROV1 ovarian
OVCAR-3 ovarian = system: OVCAR-3 ovarian
HS 578T breast = system: HS 578T breast
NCI/ADR-RES ovarian = conditions: 10 µM unless noted

Cn1c(=O)c2[nH]c(CCCCCCCCc3nc4ccccc4[nH]3)nc2n(C)c1=O was tested, and the growth (SK-MEL-2 melanoma; 10 µM unless noted) was 79.3% (inactive) and 107% (inactive), the growth (EKVX NSCLC; 10 µM unless noted) was 42% (inactive) and 55.1% (inactive) and the growth (SN12C renal; 10 µM unless noted) was 81.2% (inactive) and 68% (inactive). The growth (UO-31 renal; 10 µM unless noted) was 73.9% (inactive) and 74.9% (inactive), the growth (TK-10 renal; 10 µM unless noted) was 84% (inactive) and 90.3% (inactive) and the growth (ACHN renal) was 61.1% (inactive) and 69% (inactive). For the same compound, the growth (CAKI-1 renal) was 49.7% (inactive) and 57.9% (inactive), the growth (A498 renal; 10 µM unless noted) was 55.7% (inactive) and 78.8% (inactive) and the growth (CCRF-CEM leukemia; 10 µM unless noted) was 69.6% (inactive) and 66.4% (inactive). The growth (MOLT-4 leukemia) was 41% (inactive) and 41.7% (inactive), the growth (SR leukemia; 10 µM unless noted) was 43.5% (inactive) and 45.4% (inactive) and the growth (RPMI-8226 leukemia; 10 µM unless noted) was 52.2% (inactive). For the same compound, the growth (OVCAR-8 ovarian) was 58.9% (inactive) and 69.2% (inactive), the growth (OVCAR-5 ovarian; 10 µM unless noted) was 106% (inactive) and 91.2% (inactive) and the growth (OVCAR-4 ovarian; 10 µM unless noted) was 23.5% (inactive) and 50.2% (inactive). For the same compound, the growth (SK-OV-3 ovarian; 10 µM unless noted) was 95.4% (inactive) and 94% (inactive), the growth (IGROV1 ovarian; 10 µM unless noted) was 100% (inactive) and 85.9% (inactive) and the growth (OVCAR-3 ovarian; 10 µM unless noted) was 88.1% (inactive) and 66.6% (inactive). The growth (HS 578T breast; 10 µM unless noted) was 109% (inactive) and 85.6% (inactive).

For Clc1ccc(SSc2ccc(Cl)cc2)cc1, the growth (SK-MEL-2 melanoma; 10 µM unless noted) was 101% (inactive) and 111% (inactive), the growth (EKVX NSCLC; 10 µM unless noted) was 103% (inactive) and 68.6% (inactive) and the growth (SN12C renal; 10 µM unless noted) was 97.5% (inactive) and 42.4% (inactive). The growth (UO-31 renal; 10 µM unless noted) was 85% (inactive) and 46.7% (inactive), the growth (TK-10 renal; 10 µM unless noted) was 88% (inactive) and 106% (inactive) and the growth (ACHN renal) was 99.4% (inactive) and 99.7% (inactive). For the same compound, the growth (CAKI-1 renal) was 95.8% (inactive) and 94.5% (inactive), the growth (A498 renal; 10 µM unless noted) was 87.9% (inactive) and 74.6% (inactive) and the growth (CCRF-CEM leukemia; 10 µM unless noted) was 97.9% (inactive). The growth (MOLT-4 leukemia) was 98.6% (inactive), the growth (SR leukemia; 10 µM unless noted) was 104% (inactive) and the growth (RPMI-8226 leukemia; 10 µM unless noted) was 102% (inactive) and 58.2% (inactive). The growth (OVCAR-8 ovarian) was 97.6% (inactive) and 86% (inactive), the growth (OVCAR-5 ovarian; 10 µM unless noted) was 93.9% (inactive) and 119% (inactive) and the growth (OVCAR-4 ovarian; 10 µM unless noted) was 103% (inactive) and 84.9% (inactive). For the same compound, the growth (SK-OV-3 ovarian; 10 µM unless noted) was 106% (inactive) and 125% (inactive), the growth (IGROV1 ovarian; 10 µM unless noted) was 102% (inactive) and 83.4% (inactive) and the growth (OVCAR-3 ovarian; 10 µM unless noted) was 101% (inactive) and 110% (inactive). For the same compound, the growth (HS 578T breast; 10 µM unless noted) was 97.9% (inactive) and 93.4% (inactive) and the growth (NCI/ADR-RES ovarian) was 99.2% (inactive) and 81.8% (inactive).

With CC#C[C@]1(O)CC[C@H]2[C@@H]3CCC4=CC(=O)CCC4=C3[C@@H](c3ccc4c(c3)OCO4)C[C@@]21C the growth (SK-MEL-2 melanoma; 10 µM) was 71.1% (inactive), the growth (SK-MEL-2 melanoma; 100 µM) was -50.8% (active) and the growth (EKVX NSCLC; 10 µM) was 72.4% (inactive). The growth (EKVX NSCLC; 100 µM) was -10.7% (active), the growth (SN12C renal; 10 µM) was 91.2% (inactive) and the growth (SN12C renal; 100 µM) was -16.1% (active). The growth (UO-31 renal; 10 µM) was 66.1% (inactive), the growth (UO-31 renal; 100 µM) was -42.4% (active) and the growth (TK-10 renal; 10 µM) was 69.9% (inactive). The growth (TK-10 renal; 100 µM) was -25.2% (active), the growth (ACHN renal) was 80.4% (inactive) and the growth (A498 renal; 10 µM) was 63% (inactive). For the same compound, the growth (A498 renal; 100 µM) was -59.7% (active), the growth (CCRF-CEM leukemia; 10 µM) was 89.9% (inactive) and the growth (CCRF-CEM leukemia; 100 µM) was -11.2% (active). The growth (SR leukemia; 10 µM) was 60.8% (inactive), the growth (SR leukemia; 100 µM) was -20.8% (active) and the growth (RPMI-8226 leukemia; 10 µM) was 69.6% (inactive). The growth (RPMI-8226 leukemia; 100 µM) was -35% (active), the growth (OVCAR-5 ovarian; 10 µM) was 109% (inactive) and the growth (OVCAR-5 ovarian; 100 µM) was 14.3% (inactive). The growth (OVCAR-4 ovarian; 10 µM) was 80.9% (inactive), the growth (OVCAR-4 ovarian; 100 µM) was 8.93% (active) and the growth (SK-OV-3 ovarian; 10 µM) was 87.8% (inactive). The growth (SK-OV-3 ovarian; 100 µM) was -5.43% (active), the growth (IGROV1 ovarian; 10 µM) was 86.1% (inactive) and the growth (IGROV1 ovarian; 100 µM) was 2.61% (active). The growth (OVCAR-3 ovarian; 10 µM) was 78% (inactive), the growth (OVCAR-3 ovarian; 100 µM) was -40.2% (active) and the growth (HS 578T breast; 10 µM) was 79% (inactive). For the same compound, the growth (HS 578T breast; 100 µM) was 0.161% (active).

With Cc1n[nH]c(=O)n(/N=C\c2c[nH]c3ccccc23)c1=O the growth (SK-MEL-2 melanoma; 10 µM unless noted) was 104% (inactive), the growth (EKVX NSCLC; 10 µM unless noted) was 109% (inactive) and the growth (SN12C renal; 10 µM unless noted) was 99.8% (inactive). For the same compound, the growth (UO-31 renal; 10 µM unless noted) was 60.6% (inactive), the growth (TK-10 renal; 10 µM unless noted) was 100% (inactive) and the growth (ACHN renal) was 98.5% (inactive). The growth (CAKI-1 renal) was 98.4% (inactive), the growth (A498 renal; 10 µM unless noted) was 103% (inactive) and the growth (CCRF-CEM leukemia; 10 µM unless noted) was 95.9% (inactive). For the same compound, the growth (MOLT-4 leukemia) was 91.6% (inactive), the growth (SR leukemia; 10 µM unless noted) was 108% (inactive) and the growth (RPMI-8226 leukemia; 10 µM unless noted) was 105% (inactive). For the same compound, the growth (OVCAR-8 ovarian) was 102% (inactive), the growth (OVCAR-5 ovarian; 10 µM unless noted) was 106% (inactive) and the growth (OVCAR-4 ovarian; 10 µM unless noted) was 96.9% (inactive). The growth (SK-OV-3 ovarian; 10 µM unless noted) was 97.2% (inactive), the growth (IGROV1 ovarian; 10 µM unless noted) was 102% (inactive) and the growth (OVCAR-3 ovarian; 10 µM unless noted) was 107% (inactive). For the same compound, the growth (HS 578T breast; 10 µM unless noted) was 108% (inactive) and the growth (NCI/ADR-RES ovarian) was 106% (inactive).

O=C1c2ccccc2C(=O)c2c(NCCNCCO)ccc(NCCNCCO)c21 was tested, and the growth (SK-MEL-2 melanoma; 10 µM unless noted) was -75.2% (active) and -0.89% (active) and -16.8% (active), the growth (EKVX NSCLC; 10 µM unless noted) was 38.4% (inactive) and 48.9% (inactive) and the growth (SN12C renal; 10 µM unless noted) was -0.766% (active) and 4.9% (active) and 7.36% (active). For the same compound, the growth (UO-31 renal; 10 µM unless noted) was -5.63% (active) and 55.9% (inactive) and 44.7% (inactive), the growth (TK-10 renal; 10 µM unless noted) was 21.8% (inactive) and 54.6% (inactive) and 38.8% (inactive) and the growth (ACHN renal) was 17.9% (inactive) and 24.5% (inactive) and 22.7% (inactive). The growth (CAKI-1 renal) was 19.8% (inactive) and 50.9% (inactive) and 35.4% (inactive), the growth (A498 renal; 10 µM unless noted) was -4.91% (active) and 79.3% (inactive) and 29.9% (inactive) and the growth (CCRF-CEM leukemia; 10 µM unless noted) was 153% (inactive) and 10.2% (inactive) and 1.67% (active). The growth (MOLT-4 leukemia) was 143% (inactive) and -3.2% (active) and -1.56% (active), the growth (SR leukemia; 10 µM unless noted) was 57.6% (inactive) and 5.34% (active) and -17.9% (active) and the growth (RPMI-8226 leukemia; 10 µM unless noted) was 55.6% (inactive) and 54% (inactive) and 33.8% (inactive). The growth (OVCAR-8 ovarian) was 0.849% (active) and 17.5% (inactive), the growth (OVCAR-5 ovarian; 10 µM unless noted) was -51.8% (active) and 43.9% (inactive) and 35.5% (inactive) and the growth (OVCAR-4 ovarian; 10 µM unless noted) was -16.3% (active) and 1.58% (active) and 1.59% (active). The growth (SK-OV-3 ovarian; 10 µM unless noted) was -4.52% (active) and 27.8% (inactive) and 34.9% (inactive), the growth (IGROV1 ovarian; 10 µM unless noted) was 29.1% (inactive) and 16.9% (inactive) and the growth (OVCAR-3 ovarian; 10 µM unless noted) was 64.1% (inactive) and 44.1% (inactive). For the same compound, the growth (HS 578T breast; 10 µM unless noted) was -20.7% (active) and -14.7% (active) and 30.7% (inactive).
